KB-3-1 tox: qHTS assay for MDR1-selective chemotherapeutics: Primary screen using the parental adenocarcinoma cell KB-3-1; KB-3-1 viability, CellTiter-Glo ATP luminescence, 72 h; actives 1.4% (n = 400,000); Potency, µM (series often up to 46.1 µM), usual class: cytotoxic; further: on the % scale 0 is the no-effect control and ±100 the full control effect; nearly all actives have a fitted effect of over 60% in size
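Parental KB-3-1 viability, qHTS format: 72 h compound exposure, 37 °C; CellTiter-Glo; media-only wells and DMSO plates as controls; concentration-effect fits on corrected data.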
HT1080 IDH1KD tx: qHTS for induction of synthetic lethality in tumor cells producing 2HG: qHTS for the HT-1080-IDH1KD cell line | AID 686971, 2013 | actives 2% (n = 360,000) | HT-1080 IDH1 knockdown viability, ATP luminescence, 48 h | Potency, µM (series often up to 46.1 µM), inactives show at the highest dose activity, negative = toxicity, hits mostly cytotoxic;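 further: 0% = DMSO wells and -100% = cell-free medium wells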
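IDH1KD HT-1080 cells, 750/well, RPMI + 5% FBS; compound pinned after 2 h settling; 48 h, 37 °C; CellTiter-Glo luminescence; % activity normalised to DMSO and no-cell wells; curves fitted, classed by r2 and efficacy.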
MCF10A rereplic: A quantitative high throughput screen for small molecules that induce DNA re-replication in MCF 10a normal breast cells; AID 624296, 2012; actives 2.9% (n = 350,000); Potency, µM (highest dose often 46.1 µM), without a hit: at the highest dose activity, positive = re-replication, actives largely listed as activators; MCF 10A DNA re-replication, Hoechst nuclear intensity, 48 h; further: % of control where 0% means no effect; nearly all actives have a fitted effect of over 50% in size
KB-V1 MDR tox: qHTS assay for MDR1-selective chemotherapeutics: Primary screen using the drug-selected MDR subline cells KB-V1. KB-V1 MDR cells viability, CellTiter-Glo, 72 h. Potency, µM (highest dose often 46.1 µM), hits mostly cytotoxic. actives 3.4% (n = 400,000). AID 1347076, 2019; further: on the % scale 0 is the no-effect control and ±100 the full control effect; nearly all actives have a fitted effect of over 60% in size
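In this primary screen, KB-V1 cells overexpressing P-gp are incubated with library compounds (lowest to highest concentration) for 72 h at 37 degrees C before a luminescent ATP viability read.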
SW480 rereplic: A quantitative high throughput screen for small molecules that induce DNA re-replication in SW480 colon adenocarcinoma cells | SW480 DNA re-replication, Hoechst DNA content imaging, 48 h | actives 1.8% (n = 340,000) | AID 624297, 2012 | Potency, µM (series often up to 46.1 µM), for inactives: top-dose re-replication activation, most hits filed as activators; further: % of control where 0% means no effect; nearly all actives have a fitted effect of over 55% in size
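SW480 cells exposed to compounds for 48 hr at 37 C, 5% CO2, then Hoechst-stained 40 min. Nuclear DNA content imaged by fluorescence scanning (405 nm excitation, 500-530 nm emission); re-replication scored as increased high-intensity nuclei.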
HT1080-NT tox: qHTS for induction of synthetic lethality in tumor cells producing 2HG: qHTS for the HT-1080-NT fibrosarcoma cell line; Potency, µM (titrated, usually from 46.1 µM), inactives show at the highest dose activity, negative = less viability, hits mostly cytotoxic; AID 686970, 2013; actives 1.6% (n = 360,000); HT-1080-NT fibrosarcoma viability, CellTiter-Glo ATP luminescence, 48 h;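 further: NT is the 2HG producing partner of a matched IDH1 knockdown line; 0% = DMSO-treated cells and -100% = media-only wells without cells; nearly all actives have a fitted effect of over 55% in size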
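Compounds were tested in concentration-response format on HT-1080-NT cells for 48 hours at 37 degrees C. Cell viability came from CellTiter-Glo luminescence; curves were classified by r2, response magnitude and activity.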
* = called active by the depositor; i = inactive; ? = inconclusive; . = not tested or not shown. Compounds with a hit are over-represented: about 7.9% of the library has one in this group of screens. The call rests on the fitted dose curve; in most records, active means well fitted curve in the direction sought with a large enough effect; inconclusive means small, poorly fitted or top-dose-only effect, or another doubt; inactive means no such curve, though single readings can be large; an effect the other way counts as inactive or inconclusive. Potency means the concentration at half of the fitted maximal effect.

SMILES	KB-3-1 tox	HT1080 IDH1KD tx	MCF10A rereplic	KB-V1 MDR tox	SW480 rereplic	HT1080-NT tox
Cc1ccc(S(=O)(=O)c2cnc(-c3ccccc3)[nH]c2=O)cc1	.	2%	.	.	.	21%
O=C(c1ccccc1)C(CCC(CN1CCOCC1)C(=O)c1ccccc1)CN1CCOCC1 (stereo not given)	5.8µM*	8.2µM*	4.6µM*	5.8µM*	?	10µM*
Cc1ccc2nnc(Cl)n2n1	i	9%	-1%	i	-1%	7%
O=c1[nH]c(-c2cccnc2)nc2sc(-c3ccccc3)cc12	?	4.6µM*	1.3µM*	2.9µM*	3.7µM*	?
Cc1ccccc1C(=O)O/N=C/c1c(N2CCOCC2)n(C)c2ccccc12	?	2.5µM*	?	?	?	2.8µM*
C=CCOc1ccc(C2C3=C(CCCC3=O)N(CC(=O)O)C3=C2C(=O)CCC3)cc1OCC	i	16%	-2%	?	-5%	26%
Cc1ccc(-c2c(C(=O)Nc3ccc(F)c(F)c3)oc(=O)c3ccccc23)cc1	i	.	.	i	.	.
CCCCN1C=C(C(=O)OC)C(c2ccccc2Cl)C(C(=O)OC)=C1	i	-6%	7.3µM*	i	?	-13%
CC1(C)CC(N2CCCCC2)=CC(=[N+]2CCCCC2)C1	5.8µM*	?	24%	i	-9%	4.1µM*
COc1cc(SC#N)ccc1N=Cc1c(C)[nH]n(-c2ccc(C)c(C)c2)c1=O	?	15µM*	?	?	?	21µM*
CC(C)c1c(C#N)c(N)nc(SCC(=O)c2cc3ccccc3oc2=O)c1C#N	?	-6%	15µM*	?	?	-2%
COc1ccc(-n2nnnc2SCC(=O)Nc2cccc(NC(C)=O)c2)cc1OC	i	0%	3%	i	1%	0%
COc1ccc(OCCn2c(=N)n(CCO)c3ccccc32)cc1	i	-10%	2%	i	-7%	-5%
O=C1NC(=Nc2ccccc2)S/C1=C\c1cccn1-c1ccccc1	5.2µM*	?	6.5µM*	4.6µM*	6.5µM*	?
Cc1ccc(NC(=O)c2sc(-n3nc(C)c(CCC(C)C)c3C)nc2C)cc1C	i	.	.	i	.	.
COc1ccc(Br)cc1C(=O)Nc1cccc(C)c1	i	-6%	-5%	i	3%	-3%
Cc1cc(Oc2ccccc2F)nc(NCc2ccccc2)n1	?	-18%	29%	?	?	-6%
O=C(CCCc1nc2ccccc2s1)NCc1ccccc1	i	13%	1%	23µM*	-6%	5%
O=S(=O)(c1ccc(N=C2NN=C(c3cc(F)ccc3F)CS2)cc1)N1CCOCC1	?	16µM*	11%	?	?	?
COc1ccc(Cl)cc1NC(=O)NCCn1c(=O)oc2ccc(C)cc21	i	.	.	i	.	.
COc1ccc2[nH]c3c(N4CCN(Cc5ccc6c(c5)OCO6)CC4)ncnc3c2c1	?	?	?	?	?	21µM*
O=C(c1cccc(Cl)c1)N1CCN(c2ccc3c(c2)C2CC3CCN2C(=O)OCc2ccccc2)CC1 (stereo not given)	?	?	.	16µM*	.	?
CC(=O)Nc1ccc(N=Cc2c(O)c3ccccc3oc2=O)cc1	i	-5%	5%	i	-15%	0%
COC(=O)[C@@]12C[C@@H](CC(=O)NCc3cccc4ccccc34)C(=O)N(Cc3ccco3)C1=CCC(C)(C)C2	i	?	.	21µM*	.	?
O=C(Nc1cccc(NC(=O)c2ccco2)c1)c1ccc2c(c1)OCCO2	i	-2%	-7%	i	-9%	0%
SMILES	KB-3-1 tox	HT1080 IDH1KD tx	MCF10A rereplic	KB-V1 MDR tox	SW480 rereplic	HT1080-NT tox
CN1CCc2c(sc3nc(SCC(N)=O)n(-c4ccccc4)c(=O)c23)C1	i	-2%	16%	i	2%	2%
O=c1[nH]c(=O)n([C@H]2C[C@H](O)[C@@H](CO)O2)cc1C(F)(F)F	i	2.1µM*	9%	i	?	?
Cc1ccc(C(=O)NCc2ccc(Cl)cc2)cc1S(=O)(=O)N1CCCCC1	?	-4%	1%	18µM*	3%	-4%
O=S1(=O)N=C(Oc2ccccc2-c2ccccc2)c2ccccc21	i	.	.	?	.	.
O=C(N/N=C/c1ccc(Br)s1)c1cccs1	?	-5%	3%	i	3%	-15%
COc1cccc(C(=O)NCCc2csc3nc(-c4ccccc4F)nn23)c1OC	i	.	.	i	.	.
COc1cc(N2CCCC2)c(OC)cc1/C=C(/C#N)c1ccc(Br)cc1	i	11%	23µM*	i	2%	1%
CCOC(=O)C1(CCc2ccccc2)CCN(C(=O)c2cccc(C)n2)CC1	i	0%	1%	i	10%	-8%
COc1ccccc1-c1c(C)nn2c(N3CCN(c4ccc(F)cc4)CC3)cc(C)nc12	i	.	.	i	.	.
COc1nnc(-c2ccc(N3CCCCC3)c(NC(=O)c3ccccc3)c2)c2ccccc12	?	.	.	i	.	.
Cc1ccc(C)c(NC(=O)Cn2nnc(C(=O)NCc3cccs3)c2N)c1	i	23µM*	?	i	13%	?
CCCNS(=O)(=O)c1ccc(CCC(=O)N2CCOCC2)cc1	i	19%	0%	i	1%	15%
NC(=O)C1C(c2ccccc2)=C1c1ccccc1	i	6%	-1%	21µM*	3%	1%
CCc1nc2c(OCCc3cccc(OC)c3)cccn2c1N(C)C(=O)c1cccs1	i	?	.	?	.	?
O=c1c2cccnc2[nH]c(=S)n1CCCN1CCN(c2ccc(F)cc2)CC1	?	-10%	-1%	i	-6%	1%
COc1ccc(C(C)=O)cc1Cn1c(C)c(C(=O)NCc2cccc(Cl)c2)sc1=O	i	-2%	.	?	.	-25%
Cc1cccn2c(=O)nc(SCC(=O)NC3CCCC3)nc12	i	1%	0%	i	18µM*	2%

From PubChem
